{"source": "PubChem BioAssay AID1233", "about": "(SRMLSC, 2008)", "molecular_target": "HMG-CoA reductase [Enterococcus faecalis] (UniProt Q9FD70)", "assay": "inhibitors of E. faecalis class II HMGR, confirmation, biochemical, Enterococcus faecalis (AID 1233)", "note": "Measured potencies and affinities stand elsewhere. Activity calls are given as the source filed them.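 How the source made its calls: active means a dose-response curve fit returns a half-maximal inhibitory concentration, extrapolated values included; inactive means the fit returns no such concentration.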"}
{"smiles": "COc1ccccc1Sc1ccccc1/C=N/NC(N)=O", "values": [{"measurement": "outcome", "value": "inactive"}]}
{"smiles": "O=C(Nc1ccccc1)N1C2CCC1CC(O)(c1cccnc1)C2", "note": "(stereo unspecified)", "values": [{"measurement": "outcome", "value": "inactive"}]}
{"smiles": "CN(CCO)c1cc(NCCCN2CCC(Cc3ccccc3)CC2)c2nonc2c1[N+](=O)[O-]", "values": [{"measurement": "outcome", "value": "inactive"}]}
{"smiles": "CSc1ccc(C2CC(=O)Nc3nc(SC)[nH]c(=O)c32)cc1", "note": "(stereo unspecified)", "values": [{"measurement": "outcome", "value": "inactive"}]}
{"smiles": "CCCS(=O)(=O)N1CCN(C(=O)c2ccc(-c3ccccc3)cc2)CC1", "values": [{"measurement": "outcome", "value": "inactive"}]}
{"smiles": "Cc1ccc(-n2c(SCC(=O)N(C)C3CCS(=O)(=O)C3)nc3ccccc3c2=O)cc1", "note": "(stereo unspecified)", "values": [{"measurement": "outcome", "value": "inactive"}]}
{"smiles": "Cc1csc(NC(=O)c2cnccn2)n1", "values": [{"measurement": "outcome", "value": "inactive"}]}
{"smiles": "COc1ccc(C2C(C(C)=O)=C(Nc3ccccc3)CC(C)(O)C2C(C)=O)cc1OC", "note": "(stereo unspecified)", "values": [{"measurement": "outcome", "value": "inactive"}]}
{"smiles": "Cc1[nH][nH]c(=O)c1C(c1c(C)[nH][nH]c1=O)c1cn(Cc2ccc(F)cc2)c2ccccc12", "values": [{"measurement": "outcome", "value": "inactive"}]}
{"smiles": "COc1ccc(/C=N/NC(=O)C(C)Sc2ccccn2)cc1[N+](=O)[O-]", "note": "(stereo unspecified)", "values": [{"measurement": "outcome", "value": "inactive"}]}
{"smiles": "CCOC(=O)C(=O)Nc1ccc([N+](=O)[O-])cc1OC", "values": [{"measurement": "outcome", "value": "inactive"}]}
{"smiles": "O=C(CNC(=O)c1ccccc1)N/N=C/c1cccs1", "values": [{"measurement": "outcome", "value": "inactive"}]}
{"smiles": "CCC1Oc2ccccc2N(CC(=O)NCc2ccco2)C1=O", "note": "(stereo unspecified)", "values": [{"measurement": "outcome", "value": "inactive"}]}
{"smiles": "O=C(Cc1ccccc1)Nc1ccccc1CO", "values": [{"measurement": "outcome", "value": "inactive"}]}
{"smiles": "COC(=O)CNC(=O)CSc1nnc2cc(C)c3ccccc3n12", "values": [{"measurement": "outcome", "value": "inactive"}]}
{"smiles": "N#CC(C#N)=Cc1cc2ccccc2nc1N1CCOCC1", "values": [{"measurement": "outcome", "value": "inactive"}]}
{"smiles": "O=C(CNC(=O)c1ccc(S(=O)(=O)N2CCCC2)cc1)N/N=C/c1ccc(Cl)cc1", "values": [{"measurement": "outcome", "value": "inactive"}]}
{"smiles": "COc1ccc(/C=N/Nc2nccnc2Cl)c(OC)c1", "values": [{"measurement": "outcome", "value": "inactive"}]}
{"smiles": "N#Cc1c(/N=C/c2ccco2)sc2c1CCCCC2", "values": [{"measurement": "outcome", "value": "inactive"}]}
{"smiles": "O=C(O)CCCCCCC1C(=O)NC(=O)N1CCC(O)C1CCCCC1", "note": "(stereo unspecified)", "values": [{"measurement": "outcome", "value": "inactive"}]}
{"smiles": "Clc1cccc(CN2CCC(Cc3ccccc3)CC2)c1", "values": [{"measurement": "outcome", "value": "inactive"}]}
{"smiles": "CCCCC(=O)Nc1cc(OCC)c(NC(=S)NC)cc1OCC", "values": [{"measurement": "outcome", "value": "inactive"}]}
{"smiles": "CN(C(=O)CCN1C(=O)C(C)(C)Nc2ccccc21)c1ccccc1", "values": [{"measurement": "outcome", "value": "inactive"}]}
{"smiles": "CC(=O)Nc1ccc(S(=O)(=O)N2CCCC2C(=O)O)cc1", "note": "(stereo unspecified)", "values": [{"measurement": "outcome", "value": "inactive"}]}
{"smiles": "COc1oc(-c2ccc(Cl)cc2)nc1C(F)(F)F", "values": [{"measurement": "outcome", "value": "inactive"}]}
{"smiles": "O=C(Nc1ccc(Cl)cc1)Nc1nnc(-c2ccncc2)s1", "values": [{"measurement": "outcome", "value": "inactive"}]}
{"smiles": "Cc1cc(-c2ccccc2)nc(SCC(=O)N2CCCC2)n1", "values": [{"measurement": "outcome", "value": "inactive"}]}
{"smiles": "CCOc1cccc2cc(C(N)=O)c(=NCc3ccccc3)oc12", "values": [{"measurement": "outcome", "value": "inactive"}]}
{"smiles": "Nc1c(C(=O)c2ccccc2)sc2c1c(=O)[nH]c(=O)n2-c1ccccc1", "values": [{"measurement": "outcome", "value": "inactive"}]}
{"smiles": "Cc1ccc(C(=O)CC2(O)C(=O)N(C)c3ccccc32)s1", "note": "(stereo unspecified)", "values": [{"measurement": "outcome", "value": "inactive"}]}
{"smiles": "O=C(N/N=C/C(Cl)=C/c1ccccc1)c1cnccn1", "values": [{"measurement": "outcome", "value": "inactive"}]}
{"smiles": "CN(C)CCNC(=O)c1ccc(COc2ccc(Cl)cc2Cl)cc1", "values": [{"measurement": "outcome", "value": "inactive"}]}
{"smiles": "O=C1CC(=O)N(Cc2ccco2)C(=S)N1", "values": [{"measurement": "outcome", "value": "inactive"}]}
{"smiles": "C=CCn1c(Oc2ccccc2)nc2c1c(=O)n(C)c(=O)n2C", "values": [{"measurement": "outcome", "value": "inactive"}]}
{"smiles": "CCOc1cc(/C=N\\NC(=O)OC(C)(C)C)ccc1OC(=O)c1ccco1", "values": [{"measurement": "outcome", "value": "inactive"}]}
{"smiles": "COc1cccc(C2NC(=O)NC(O)(C(F)(F)F)C2C(=O)c2cccnc2)c1OC", "note": "(stereo unspecified)", "values": [{"measurement": "outcome", "value": "inactive"}]}
{"smiles": "COc1ccc(NC(=O)N(Cc2cc3ccc(OC)cc3[nH]c2=O)CC2CCCO2)cc1", "note": "(stereo unspecified)", "values": [{"measurement": "outcome", "value": "inactive"}]}
{"smiles": "N#CC(=C1CCCC1)c1nc(-c2ccc(Cl)cc2)cs1", "values": [{"measurement": "outcome", "value": "inactive"}]}
{"smiles": "CCc1nc(N)nc(N)c1-c1ccc(Cl)cc1", "values": [{"measurement": "outcome", "value": "inactive"}]}
{"smiles": "O=C(CC1SCCNC1=O)Nc1ccc(F)c(Cl)c1", "note": "(stereo unspecified)", "values": [{"measurement": "outcome", "value": "inactive"}]}
{"smiles": "C=CCOc1c(Br)cc(CNc2nccs2)cc1OC", "values": [{"measurement": "outcome", "value": "inactive"}]}
{"smiles": "Cc1ccc(NS(=O)(=O)c2ccc(NC(=O)[C@@H]3CCCC[C@@H]3C(=O)O)cc2)c(C)c1", "values": [{"measurement": "outcome", "value": "inactive"}]}
{"smiles": "Cc1ccc(C(=O)NCc2ccccc2)c(F)c1F", "values": [{"measurement": "outcome", "value": "inactive"}]}
{"smiles": "Cc1cccnc1NC(=O)Cn1nc([N+](=O)[O-])cc1C", "values": [{"measurement": "outcome", "value": "inactive"}]}
{"smiles": "CCOc1ccc(-c2[nH]ncc2Oc2ccccc2OCC)c(O)c1", "values": [{"measurement": "outcome", "value": "inactive"}]}
{"smiles": "O=C(COc1ccc2ccc(=O)oc2c1)N1CCN(c2ccccc2)CC1", "values": [{"measurement": "outcome", "value": "inactive"}]}
{"smiles": "Cc1cc(C)cc(-n2c3nc4ccccc4nc3c3c(=O)n(Cc4ccco4)cnc32)c1", "values": [{"measurement": "outcome", "value": "inactive"}]}
{"smiles": "O=C(C1c2ccccc2C(=O)N2CCc3ccccc3C12)N1CCN(Cc2ccccc2)CC1", "note": "(stereo unspecified)", "values": [{"measurement": "outcome", "value": "inactive"}]}
{"smiles": "CN(C)S(=O)(=O)c1cccc(C(=O)Nc2ccc(S(=O)(=O)N3CCCC3)cc2)c1", "values": [{"measurement": "outcome", "value": "inactive"}]}
{"smiles": "Cc1ccccc1-n1nc(C)c2cc(C(=O)N3CCN(S(=O)(=O)c4ccc(F)cc4)CC3)sc21", "values": [{"measurement": "outcome", "value": "inactive"}]}
{"smiles": "O=C(O)c1cc(N/N=C/C(Cl)=C/c2ccccc2)ccc1Cl", "values": [{"measurement": "outcome", "value": "inactive"}]}
